High-throughput results: PubChem BioAssay, several laboratories
Shown are actives, neighbours in structure and some others; about 4.9% of the full set was active somewhere.
SKKanGAS inh – S. pyogenes SKKanGAS growth inhibitors in kanamycin, primary screen, streptokinase expression inhibitor project, SKKanGAS strain, BacTiter-Glo luminescence. 6 h. inhibition, % at 7.5 µM. 300,000 compounds, 1.3% hits;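 active means mean replicate score, as percent of positive control median, at least 50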;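 further: strain carries kanamycin resistance gene driven by streptokinase promoter and grows in 40 µg/ml kanamycin; loss of luminescence reflects streptokinase promoter inhibition or plain growth inhibition; 0% = median of DMSO wells and 100% = positive control at its reference dose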
TIM10 inh – growth inhibitors of isogenic TIM10 control yeast, primary screen, counter-screen for tim10-1 yeast inhibitor project, luminescence, uHTS; S. cerevisiae TIM10 strain growth, BacTiter-Glo luminescence, 24 h; AID 463195, 2010; inhibition, % at 10 µM; 330,000 compounds, 1.4% hits;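 active means inhibition of 40% or more at the single tested concentration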;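 further: wild-type TIM10 isogenic control strain grown at permissive 25 °C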
NALP1 yeast inh – NALP1 inflammasome inhibitors in reconstituted yeast, colorimetric, S. cerevisiae, triplicate retest; 280,000 compounds, 0.61% hits; S. cerevisiae NALP1/ASC/caspase-1 growth, X-gal OD620, 72 h; inhibition, % at 10 µM; in the data active means inhibition mostly above about 24%, no sharp cut-off; inactive means mostly below about 32%
tim10-1 inh – growth inhibitors of tim10-1 mutant yeast, primary screen, luminescence, uHTS | inhibition, % at 20 µM | 330,000 compounds, 2.2% hits | S. cerevisiae tim10-1 ts strain growth, BacTiter-Glo, 24 h;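 active means inhibition of at least 40%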;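 further: mutant grown at 25 °C; 0% = DMSO wells with yeast and 100% = wells holding no yeast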
tim23-1 inh – growth inhibitors of tim23-1 mutant yeast, primary screen, luminescence, uHTS; S. cerevisiae tim23-1 growth, BacTiter-Glo luminescence, 24 h; inhibition, % at 20 µM; 330,000 compounds, 1.3% hits; AID 463212, 2010;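 active means growth inhibition of the mutant yeast at or above 50%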;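 further: temperature-sensitive mutant grown at 25 °C; plate controls were DMSO-treated mutant yeast for no effect and medium wells lacking yeast for full effect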
NALP3 yeast inh – NALP3 inflammasome inhibitors in reconstituted yeast, primary screen, luminescence, uHTS; Yeast reconstituted NLRP3/ASC/caspase-1, beta-gal luminescence, 24 h; inhibition, % at 10 µM; 330,000 compounds, 0.39% hits;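 active means inhibition of 50% or more; inactive means inhibition below 50%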;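 further: plate controls were induced DMSO wells for no effect and uninduced yeast grown without galactose for full effect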
Active calls of the source: *; / = not tested or not shown.

SMILES	SKKanGAS inh	TIM10 inh	NALP1 yeast inh	tim10-1 inh	tim23-1 inh	NALP3 yeast inh
N/C(=N\OC(=O)c1ccc(Br)cc1)c1cccc([N+](=O)[O-])c1	-6.6	34.2	-0.3	38.7	22.0	23.1
CCOC(=O)C1(N(CC)CC)Sc2cc(C)ccc2NC1=O (stereo unspecified)	-8.7	30.3	9.5	28.5	34.5	26.1
CN(C)CCCN(C(=O)c1ccc2c(c1)OCCO2)c1nc2cc3c(cc2s1)OCO3	-0.4	7.2	29.3	9.7	8.3	9.9
CN(C)CCN(C(=O)c1ccc(S(=O)(=O)N2CCCC2)cc1)c1nc2ccc(Br)cc2s1	4.6	14.7	18.4	16.3	16.1	12.4
CCOC(=O)c1cnc2c(C(=O)OCC)cnn2c1N	-0.9	6.7	38.2*	3.4	-4.7	8.6
CC(Oc1ccc(Br)cc1)c1nc2c3ccccc3nc(=S)n2[nH]1 (stereo unspecified)	92.3*	37.9	-4.4	37.9	44.9	36.2
O=[N+]([O-])c1cc(/C=N\Nc2ccccn2)ccc1Cl	10.7	11.9	21.3	1.0	11.4	9.1
CC1CCCCC12NC(=O)N(CC(=O)Nc1ccc(N3CCCCC3)cc1)C2=O (stereo unspecified)	/	-4.4	/	12.7	10.6	9.9
CCOC(=O)c1ccccc1NC(=O)COC(=O)c1c(CC)noc1C	-4.0	-8.5	/	10.7	16.8	16.0
CN(Cc1ccc(N(C)C)cc1)C(=O)c1cc2ccccc2o1	59.5*	7.4	27.3	-3.7	18.9	3.3
CC(C)(C)c1ccc(OCC(=O)Nc2ccc(C(=O)Nc3ccccc3C(=O)O)cc2)cc1	82.5*	18.4	7.3	-0.6	15.9	8.7
O=C(CCc1nc(-c2ccccc2F)no1)Nc1ccc(Oc2ccccc2)cc1	18.6	25.1	40.9*	15.0	12.6	19.2
C[C@@H]1CN([C@@H](C)CO)C(=O)c2cccc(NC(=O)Nc3ccc4c(c3)OCO4)c2O[C@H]1CN(C)S(=O)(=O)c1cn(C)cn1	/	-5.1	/	15.4	2.4	7.5
c1ccc(N2CCN(c3ncccn3)CC2)cc1	4.2	-13.5	26.5*	-32.0	-9.8	45.7
Nc1ccc2c(c1)C/C(=C/c1ccco1)C2=O	11.2	-14.3	49.4*	-2.8	-35.0	21.8
COc1ccc(C2CCCN2C(=S)Nc2ccc(C)cc2Cl)cc1OC (stereo unspecified)	17.4	-1.6	3.2	2.0	16.3	24.9
Cn1cncc1C#Cc1ccc2c(=O)c3ccccc3oc2c1	/	13.7	/	11.6	-7.4	35.6
CCC(C(=O)NC1CCCCC1)n1c2ccccc2c2nc(=O)cc(C)n21 (stereo unspecified)	7.6	4.3	-5.5	9.8	3.9	-1.1
Cc1ccc(C)c(S(=O)(=O)N2CCN(c3ncccn3)CC2)c1	2.9	-7.2	33.8*	2.5	27.5	42.6
CCCC(=O)Nc1nnc(/C=C/c2ccc(OC)cc2)s1	11.6	11.1	3.8	-3.0	10.6	20.4
Cc1csc(NC(=O)COCC(=O)O)c1-c1nc2ccccc2s1	50.5*	15.9	/	4.0	15.0	10.9
CN1/C(=C\C(=O)c2cccs2)C(C)(C)c2ccccc21	-3.9	-2.1	51.9	27.0	33.0	14.2
Cc1ccc(-n2ncc3c2CC(C)(C)CC3NC(=O)CCN2CCCCC2=O)cc1 (stereo unspecified)	-2.3	3.2	8.1	6.3	11.9	9.0
COc1ccc(N=Nc2cc(-c3ccccc3)ccc2O)cc1	55.8*	-10.4	-4.4	1.2	10.6	13.1
COc1ccc(NC(=O)/C(C#N)=C/c2ccc[nH]2)c(OC)c1	-1.7	-8.3	6.7	-5.9	3.8	14.4
N#C/C(=C(/O)c1cc2ccccc2o1)c1nc2ccccc2s1	61.0*	17.4	16.3	-30.1	-0.3	34.1
O=C(CCCn1c(=O)oc2ccccc21)NNC(=O)COc1ccc(F)cc1	/	5.8	/	8.1	8.6	5.0
CCN1/C(=C/c2ccc3cc(C)ccc3[n+]2CC)Sc2cc(C)ccc21	/	/	35.1*	/	/	/
CCOc1ccc(Cn2nnc(-c3ccc(S(C)(=O)=O)cc3)n2)cc1OCC	/	-3.8	/	0.0	-8.1	11.9
COc1ccc(S(=O)(=O)Nc2cc3c4c(oc3c3ccccc23)CC(C)(C)CC4=O)cc1	52.5*	39.7	6.3	22.6	34.4	15.1
